Source: PubChem
SKKanGAS inh – blocks kanamycin growth of S. pyogenes SKKanGAS strain; actives 1.3% (n = 300,000); AID 1662; inhibition, % at 7.5 µM; BacTiter-Glo, 6 h;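 active = mean replicate score, as percent of positive control median, at least 50; inconclusive = mean below 50 but one replicate at or above 50; inactive = mean and every replicate below 50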;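 also: strain carries kanamycin resistance gene driven by streptokinase promoter and grows in 40 µg/ml kanamycin; loss of luminescence reflects streptokinase promoter inhibition or plain growth inhibition; 0% = median of DMSO wells and 100% = positive control at its reference dose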
CSC inhib – blocks cancer stem cells; cancer stem cell-like cells viability, luminescence; inhibition, % at 7.5 µM; actives 1.1% (n = 300,000); AID 2717; in the data active = inhibition above about 75%; inconclusive = no clear call, values can overlap the other calls; tested in HMLE shEcad cells
aSyn UTR inh – MLPCN primary screen, SNCA 5' untranslated region; alpha-synuclein 5'UTR reporter, inhibitor activity; inhibition, % (tested at 7.5 µM); actives 0.82% (n = 300,000); in the data active = inhibition above about 60%; inconclusive = no clear call, values can overlap the other calls;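 also: H4 neuroglioblastoma cells stably carrying SNCA 5'UTR luciferase fusion; 0% = DMSO wells and 100% = positive control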
KLF5 inh – inhibitors of KLF5 expression; DLD-1 KLF5 promoter-luciferase reporter, luminescence; inhibition, % at 5 µM; actives 0.23% (n = 290,000);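 active = inhibition above a per-plate limit of that plate's mean compound inhibition plus 3 SD, cut at about 60% in these data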;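 also: 0% = DMSO wells and 100% = LY294002 at 200 µM; higher means less KLF5 promoter-driven luciferase light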
IEC-6 tox – kills IEC-6 intestinal cells in KLF5 counter-screen. IEC-6 cytotoxicity, luminescence viability. inhibition, % at 5 µM. actives 0.78% (n = 290,000). AID 1825; in the data active = inhibition above about 22%;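 also: 0% = plate median of test compound wells and 100% = cytotoxic reference compound wells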
The depositor's hits bear a star; ? = inconclusive; / = not tested or not shown. In the library only some 3% were active in any assay of this set; here they are far more common.

SMILES | SKKanGAS inh | CSC inhib | aSyn UTR inh | KLF5 inh | IEC-6 tox
O=C(c1nnsc1S(=O)(=O)c1ccc(Cl)cc1)N1CCOCC1 | -0.9 | / | -34.4 | 28.9 | 18.6
O=C(NC(=S)N1CCN(c2nc(-c3ccccc3)cs2)CC1)c1cncc(Br)c1 | 76.9* | 21.9 | -29.8 | -21.9 | -2.1
CC(=O)Nc1ccc(NC(=O)C(C)OC(=O)c2ccccc2NS(=O)(=O)c2cccs2)cc1 (centres undefined) | -14.7 | 1.1 | -12.4 | -8.1 | -0.2
Cc1ccc(C(=O)N/N=C/c2cccc(OC(=O)/C=C/c3ccco3)c2)cn1 | 10.3 | -2.1 | -99.6 | -22.6 | -3.8
O=C(NC1CCCCC1)c1sc(=S)n2c1[nH]c(=O)c1ccccc12 | 60.0* | 54.8 | 0.2 | -21.7 | -3.4
Nc1c(C(=O)CSc2nccn2-c2cccc(F)c2)c(=O)[nH]c(=O)n1C1CC1 | / | -13.0 | / | / | /
Cc1cc(C)n(-c2ccc3cccc(NS(C)(=O)=O)c3n2)n1 | 32.9 | 86.9* | 90.2* | 1.6 | -0.8
CCOC(=O)c1ccc(NC(=S)Nc2ccccc2N)cc1 | 5.7 | 12.9 | -27.2 | / | /
O=C(Oc1ccc(Oc2ccccc2)cc1)N1CCC(O)CC1 | 1.6 | -12.4 | -58.7 | -129.2 | -8.7
CN(CC(=O)Nc1ccc(Cl)c(C(F)(F)F)c1)C(=O)c1cccc(N2C(=O)CCC2=O)c1 | / | 8.5 | / | / | /
Cc1cc(C(=O)Nc2nc3c(s2)CCCC3)cs1 | 14.5 | 85.9* | -52.1 | -130.2 | 1.1
Oc1ccc(Br)cc1/C=N/NC(=S)NCCc1ccccc1 | 89.7* | 105.1* | 19.6 | -8.6 | -2.6
CC(=O)c1ccc(-c2ccc([C@H]3[C@H]4C=CC[C@@H](C)[C@@H]4C(=O)N3Cc3ccccc3)c(F)c2)cc1 | 32.8 | 75.3* | 24.1 | / | /
COC(CN(C(=O)CCl)C(C(=O)NC1CCCCC1)c1ccc(C)cc1)OC (centres undefined) | 2.9 | 7.2 | -36.0 | -6.5 | 3.9
CCn1cc(C(=O)NCCCOC(C)C)c(=O)c2cc(S(=O)(=O)N3CCOCC3)ccc21 | 0.8 | -10.0 | -26.8 | -23.9 | 2.4
COc1ccc(-c2cc3nc(-c4ccccc4)cc(N4CCC5(CC4)OCCO5)n3n2)cc1 | 23.0 | 33.9 | -4.4 | 5.3 | 5.4
CC(=O)Nc1cc(OC(C)=O)c2nonc2c1OC(C)=O | / | 105.9* | / | 115.2* | 99.9*
COc1cccc(NC(=O)C2CCC(CNS(=O)(=O)c3cccc4cccnc34)CC2)c1 (centres undefined) | 3.6 | -27.2 | -12.7 | -30.7 | -3.0
COCC1CCN(Cc2c(C(=O)N3CCc4ccccc4C3)nc3ccc(Cl)cn23)C1 (centres undefined) | 5.1 | -12.5 | 11.9 | 3.2 | -6.6
S=C(NCCSCc1ccc(Cl)c(Cl)c1)Nc1ccccc1 | 51.8* | -14.3 | 10.6 | -22.1 | 7.6
C#CCOCCOCCOCCNc1nc(N2CCN(C(=O)CCCCCCCCCCNC(=O)Cn3cc(C[C@@H](C)O)nn3)CC2)nc(N2CCN(C(=O)CCCCCCCCCCNC(=O)[C@H](CCCCN)n3cc(C[C@@H](C)CC)nn3)CC2)n1 | / | 88.7* | / | / | /
O=C(O)c1cc([N+](=O)[O-])ccc1N1CCCCC1 | -6.2 | -6.8 | 10.1 | -1.7 | 2.3
COc1cc(/C=C/c2ccc3cccc(O)c3n2)c(Br)cc1O | 94.4* | 96.0* | -41.6 | -31.5 | 3.4
O=C(/C=C/c1ccccc1)Nc1ccc(Cl)cn1 | -0.8 | / | -94.9 | -67.3 | 18.8
CC(C)(Sc1ccc(CCN(CCCCC2CCCCC2)C(=O)NC2CCCCC2)cc1)C(=O)O | / | 98.7* | / | / | /
SMILES | SKKanGAS inh | CSC inhib | aSyn UTR inh | KLF5 inh | IEC-6 tox
CCOC(=O)C1=NN(C(=O)c2ccc(OC)cc2)C(O)(c2ccc(Cl)cc2)C1 (centres undefined) | 53.5* | -6.4 | -14.6 | -5.7 | -3.2
CCn1cc(S(=O)(=O)N2CCN(c3ccc(Cl)cc3)CC2)cn1 | -3.8 | 5.8 | -3.7 | -7.7 | 4.4
O=[N+]([O-])c1ccc(-c2cnc(SC(c3ccccc3)c3ccccc3)[nH]2)cc1 | 61.7* | 19.4 | 6.4 | 8.6 | 6.8
O=C(NN=C1CCCC1)c1cccc(Br)c1 | -1.5 | 15.1 | 3.9 | -15.8 | 6.2
COc1ccc(-c2noc(-c3cccnc3)n2)cc1OC | -3.1 | 7.8 | -158.6 | -78.7 | 9.1
Nc1c(C(O)(C(F)(F)F)C(F)(F)F)cc(C(O)(C(F)(F)F)C(F)(F)F)c2ccccc12 | 23.0 | 124.3* | 44.4 | 1.9 | 7.7
Clc1cncc(Cl)c1N/N=C/c1ccncc1 | -3.4 | 9.7 | 31.5 | -0.9 | -5.8
Cn1c(CNC(=O)c2ccco2)nnc1SCC(=O)N1CCN(c2ccccc2F)CC1 | -9.1 | / | -13.2 | -5.8 | -4.8
CC(/C=C/c1ccco1)=N\NC(=O)c1cc(Cl)ccc1O | 69.8* | -7.2 | -32.0 | 6.7 | -2.4
COc1ccc(NC(=O)CN2C(=O)NC3(CCCc4ccccc43)C2=O)c(OC)c1 (centres undefined) | / | -3.7 | / | / | /
O=S(=O)(c1cccc(F)c1)N1CCN(C(=S)NCC2CCCO2)CC1 (centres undefined) | -1.9 | -12.1 | 8.9 | -3.4 | 5.1
Cc1cc([N+](=O)[O-])cc(/C=N\NC(=O)C2COc3ccccc3O2)c1O (centres undefined) | 105.6* | 9.9 | 22.0 | -10.3 | -6.1
COc1ccc(N=C2C(=Nc3ccc(OC)cc3)N(c3ccc(N(C)C)cc3)C(=S)N2c2ccc(OC)cc2)cc1 | 2.7 | 67.1 | 98.6* | -25.2 | 1.3
COc1ccccc1-c1cc(-c2ccccc2)nc(SCC(=O)O)c1C#N | 83.8* | 11.3 | -12.0 | -41.3 | -0.2
N#CC1=C(N)Oc2cc(N)ccc2C1c1cccnc1 (centres undefined) | -3.4 | -7.7 | 21.9 | -5.4 | -8.3
CC(C)c1nnc(NC(=O)c2c(O)c3cccc4c3n(c2=O)CCC4)s1 | 90.4* | 24.3 | -10.8 | -5.4 | 2.2
CN(CCO)S(=O)(=O)c1ccc2c(c1)C(=NN)c1cc(S(=O)(=O)N(C)CCO)ccc1-2 | -1.3 | -8.2 | 4.2 | -7.3 | -0.8
CC(=O)c1sc(N/N=C\c2c(O)ccc3ccccc23)nc1C | 49.9* | 23.5 | 27.4 | / | /
COc1ccc(/C=N/N2C(=O)CSC2=S)cc1 | -2.2 | 4.9 | 5.3 | -45.7 | 4.6
Cn1nc(Oc2ncc(C(F)(F)F)cc2Cl)cc1C(F)(F)F | -2.2 | -10.9 | -43.4 | 8.1 | 6.5
Cc1nc(C2CCC3C4CCC5=CC(=O)CC[C@]5(C)C4CC[C@]23C)cs1 (some centres undefined) | 0.5 | 86.2* | -13.6 | -13.4 | 8.8
COc1cc(C(=O)N/N=C(\C)c2ccc3c(c2)OCO3)cc(OC)c1OC | 3.6 | 53.1 | 11.3 | 31.4 | 89.2*
CCN(CC)c1ccc2c(O)cc(=O)oc2c1 | 4.7 | 9.2 | 20.3 | -28.5 | -1.8
COc1ccc(-c2cc(-c3ccccc3)nc(SC(C)C(=O)O)c2C#N)cc1 (centres undefined) | 32.3 | 16.4 | 11.8 | -26.7 | -0.3
CCC(=NCCc1c(C)[nH]c2ccc(OC(F)(F)F)cc12)C1=C(O)CC(c2ccccc2)CC1=O (centres undefined) | 29.1 | 62.6 | 107.0* | -24.7 | -12.0
SMILES | SKKanGAS inh | CSC inhib | aSyn UTR inh | KLF5 inh | IEC-6 tox
O=C(CCNC(=O)C1CCN(S(=O)(=O)c2ccc(F)cc2)CC1)NCc1ccncc1 | 0.1 | -2.7 | 7.9 | -0.8 | 9.3
O=C(Nc1ccccc1)C1=C[C@@H](c2ccc(C(F)(F)F)cc2)C[C@@H](OCc2ccc(CO)cc2)O1 | 10.7 | 79.2* | -29.0 | 1.5 | 1.6
O=C1N=C(N2C=CC(=C3C=CNC=C3)C=C2)/C(=C/N=NC(=O)c2ccccc2)S1 | 6.7 | / | 13.0 | -8.1 | -3.8
CC1=CC(C)(C)N(S(=O)(=O)c2ccc(F)cc2)c2ccc(C)cc21 | 5.6 | 87.2* | 8.1 | -27.0 | 7.0
CCN(CC)CCCNC(=S)N1CCN(c2nc(-c3ccccc3)cs2)CC1 | -0.3 | 78.5* | -9.2 | -56.1 | 0.6
CCOC(=O)c1cnc(Nc2nc3ccccc3o2)nc1C | 10.1 | 43.2 | 85.9* | -109.8 | -1.7
